Sampled rows, rich in hits. Any-hit rate of the full collection: about 3.1%.
MBD2 inh – inhibitors of human MBD2 binding to methylated oligonucleotide | 0.31% of 370,000 active | TR-FRET | inhibition, % at 4.4 µM | Q9UBB5; in the data active means inhibition above about 13%
Target sequence (Q9UBB5 whole entry, looked up): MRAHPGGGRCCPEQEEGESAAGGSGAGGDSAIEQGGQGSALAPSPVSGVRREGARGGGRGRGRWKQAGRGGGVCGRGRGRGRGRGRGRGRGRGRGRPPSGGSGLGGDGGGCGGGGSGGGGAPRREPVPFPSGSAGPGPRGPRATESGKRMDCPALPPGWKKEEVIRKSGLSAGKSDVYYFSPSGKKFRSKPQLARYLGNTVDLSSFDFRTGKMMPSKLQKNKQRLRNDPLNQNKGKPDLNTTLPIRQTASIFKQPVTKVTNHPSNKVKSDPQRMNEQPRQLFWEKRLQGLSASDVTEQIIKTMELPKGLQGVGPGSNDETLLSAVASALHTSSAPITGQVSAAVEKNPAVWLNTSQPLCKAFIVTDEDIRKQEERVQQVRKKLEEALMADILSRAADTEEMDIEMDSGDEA
KLK7 zymogen act – activators of human kallikrein-7 zymogen; activation, % at 7 µM; 0.9% of 370,000 active; P49862; AID 652039; purified proKLK7, EDANS-DABCYL substrate fluorescence; 100% is mature enzyme control, 0% vehicle;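 active means activation above the mean of all tested compounds plus 3 SD, computed per campaign excluding outliers beyond control limits, cut at about 13% in these data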
Rin1 Abl inh – blocks binding of human Rin1 to Abl; P00519+Q13671; TR-FRET Rin1/Abl binding, biochemical; inhibition, % at 7.35 µM; 0.4% of 360,000 active; in the data active means inhibition above about 5%, passing the limit was not always enough
LEDGF integ inh – blocks HIV-1 LEDGF/p75-dependent DNA integration. inhibition, % at 3.7 µM. 0.64% of 370,000 active. TR-FRET IN-LEDGF/p75 DNA integration, Eu/Cy5. AID 743269;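 active means inhibition above the screen-wide mean plus 3 SD, cut at about 13% in these data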;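 further: signal is the Cy5 over europium emission ratio at 671 and 618 nm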
Neddyl block – cullin neddylation inhibition; calls only at 25 µM; TR-FRET cullin neddylation, biochemical; 0.58% of 360,000 active; in the data active means inhibition above about 36%
UHRF1 MBD2 ctr – blocks human UHRF1 binding to methylated DNA | 0.75% of 370,000 active | UHRF1 binding to methylated oligo, TR-FRET | inhibition, % at 4.4 µM | Q96T88; in the data active means inhibition above about 21%;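 further: UHRF1 SRA domain binding a hemimethylated CpG hairpin DNA probe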
Hits are given with their value; – = inactive; · = not tested or not shown; + = active, no number.

SMILES | MBD2 inh | KLK7 zymogen act | Rin1 Abl inh | LEDGF integ inh | Neddyl block | UHRF1 MBD2 ctr
COC(=O)c1ccc2nc(-c3ccco3)c(Cc3ccccc3OC)n2c1 | 16 | – | · | – | · | 26
O=C(O)c1cccc(Sc2ccc(Br)cc2C(=O)O)c1 | – | – | – | – | – | –
COc1ccc(/C=C/C(=O)NCCNC(=O)c2ccccc2)cc1OC | – | – | – | – | – | 25
COC(=O)c1ccc2nc(-c3ccco3)c(Cc3ccc(C)cc3)n2c1 | – | – | – | – | · | 23
O=C(O)CSCCc1ccccn1 | – | – | – | – | – | 21
NC(=S)N/N=C/c1ccc2ccccc2c1 | – | – | – | – | – | –
COc1ccc(S(=O)(=O)NCc2cccs2)cc1 | – | – | – | – | – | 48
O=C(Cc1ccccc1)c1ccc(N2CCOCC2)cc1 | – | – | – | – | – | –
CCOc1ccc(-n2c(COc3ccccc3)nnc2SCc2nc3ccccc3[nH]2)cc1 | – | – | · | – | · | –
CCOC(=O)Cc1csc(NC(=O)c2c(C)noc2C)n1 | – | – | – | – | – | 24
CC1CCCC(C)N1/N=C/c1ccc(C#N)cc1 (stereo not drawn) | – | – | – | – | – | –
Nc1ccc2c(O)cc(S(=O)(=O)O)cc2c1 | – | – | – | 40 | – | 21
Cc1ccc(S(=O)(=O)N2CCC(C(=O)OCC(=O)NCCc3ccccc3)CC2)cc1C | – | – | – | – | – | 40
CCOC(=O)c1c(C)[nH]c(C(=O)N(C)CC(=O)Nc2ccc(OC)cc2)c1C | – | – | – | – | – | 21
CCNC(=O)C1(C)CCN(C(=O)c2ccccc2OC)C1 (stereo not drawn) | – | – | – | – | – | –
COc1cccc(Cn2cc(COC(=O)N3CCOCC3)nn2)c1 | – | – | · | – | · | –
COc1cc(-c2ccc(Nc3ccccc3C(=O)O)c(OC)c2)ccc1Nc1ccccc1C(=O)O | – | – | – | – | – | 22
C[C@@H]1CN([C@@H](C)CO)C(=O)CCCn2nncc2CO[C@H]1CN(C)C(=O)Nc1ccc(N2CCN(C)CC2)cc1 | – | – | · | – | · | –
Nc1ccc(N)c(C(=O)O)c1 | · | · | 13 | · | – | ·
CN(CCO)c1cnccn1 | – | – | – | – | – | –
COc1cccc(NC(=O)CN(C)C(=O)CSCC(=O)Nc2ccc(C)cc2)c1 | – | – | – | – | – | 29.1
CC(C)CC1NC(=O)N(Cc2nc3ccccc3s2)C1=O (stereo not drawn) | – | – | – | – | – | –
O=C(Nc1cccc2ccccc12)c1cc2c(cc1Br)OCO2 | – | – | – | – | – | –
CC1=[N+](C)c2ccc3ccccc3c2C1(C)C | – | – | – | – | + | –
COc1ccc(OC)c(S(=O)(=O)N/N=C(/C)c2ccc3c(c2)OCO3)c1 | – | – | – | – | – | –
SMILES | MBD2 inh | KLK7 zymogen act | Rin1 Abl inh | LEDGF integ inh | Neddyl block | UHRF1 MBD2 ctr
Cc1occc1C(=O)N/N=C/c1ccc(N(C)C)cc1 | – | – | – | – | + | –
COc1ccc(N2CC(C(=O)N/N=C/c3ccc([N+](=O)[O-])cc3)CC2=O)cc1 (stereo not drawn) | – | – | – | – | – | –
O=C1NC[C@H](CCCCN2C[C@H](Cc3ccc(O)cc3)N(CCc3ccc(O)cc3)C(=O)C2=O)N(Cc2ccccc2)C1=O | – | – | · | – | – | 22
COC(=O)C1=C(C)N(Cc2ccccc2C(F)(F)F)C(=NCc2ccc(OC)cc2)NC1c1cccc(F)c1 (stereo not drawn) | – | – | · | – | · | –
COc1ccc(NC(=O)Cn2cc(C(C)=O)c3ccccc32)cc1 | – | – | – | – | – | 94
COC(=O)C(NC(=O)c1ccc(Cl)cc1)(Nc1nc(C)cs1)C(F)(F)F (stereo not drawn) | – | – | – | – | – | –
COc1ccc(-c2[nH]ncc2CN(C)CCN2CCOCC2)cc1F | – | – | – | – | – | 22
CCOc1ccccc1N1CCN(Cc2ccc(OC)c(OC)c2)CC1 | – | – | – | – | – | 23.4
CC(C)C[C@H]1CN(CCCC[C@H]2CNC(=O)C(=O)N2CCc2ccccc2)C(=O)C(=O)N1CCc1ccc(O)cc1 | – | – | · | – | – | –
CCC(C(=O)NCC1CCCO1)N(C(=O)CNS(=O)(=O)c1ccccc1)c1ccc(F)cc1 (stereo not drawn) | – | – | – | 89 | – | –
Cc1ccc(N=Cc2cc3c(cc2[N+](=O)[O-])OCO3)cc1[N+](=O)[O-] | – | – | – | 15 | – | –
CC1CN(S(=O)(=O)c2cccc(C(=O)NCc3ccccn3)c2)CC(C)O1 (stereo not drawn) | – | – | – | – | – | 28
O=c1[nH]cnc2c1C(c1ccc(Cl)cc1)c1c(nc[nH]c1=O)O2 | · | · | 7.7 | · | – | ·
CCOC(=O)CN1C(=O)CCSc2ccc(Cl)cc21 | – | – | – | – | – | 36
Cc1ccc(CCNC(=O)CCS(=O)(=O)c2ccc(Br)cc2)cc1 | – | – | – | – | – | 24
O=C(CCN1C(=O)NC2(CCCC2)C1=O)Nc1ccc(-c2nc3ccccc3s2)cc1 | – | – | – | – | – | –
COc1ccc(S(=O)(=O)Nc2cc(Sc3ncn[nH]3)c(O)c3ccccc23)cc1 | – | – | · | 45 | · | –
Cc1cccc(NS(=O)(=O)c2ccc(C)c(C(=O)NC3CCN(Cc4ccccc4)CC3)c2)c1 | – | – | – | – | – | –
CCN1C(=O)c2cccc3c(S(=O)(=O)Nc4ccccn4)ccc1c23 | – | 19 | – | – | – | –
O=C(COc1ccc2c(c1)C(=O)CC1(CCCCC1)O2)NCc1ccccc1 | – | – | – | – | · | –
COC(=O)C1=C(C)NC(=O)C1(NS(=O)(=O)c1ccc(NC(C)=O)cc1)C(F)(F)F (stereo not drawn) | – | – | – | – | – | –
C=CCOC(=O)Nc1nc(CCNC(=O)OC(C)(C)C)c(C(=O)O)s1 | – | – | · | – | – | –
Cc1ccc2cc3cc(C(=O)NCCCN4CCCC4)oc3nc2c1 | – | – | – | – | · | –
CSc1ccccc1Nc1ncnc(N)n1 | – | – | – | – | – | –
O=S(=O)(c1ccc(F)cc1)N1CCC(c2nc3ccccc3[nH]2)CC1 | – | – | – | – | – | –
COCCNC(=S)Nc1ccc(S(=O)(=O)Nc2cnc3ccccc3n2)cc1 | – | – | – | – | – | 37
CCN(C(=O)CSc1nc2ccc([N+](=O)[O-])cc2s1)c1c(N)n(Cc2ccccc2)c(=O)[nH]c1=O | – | – | – | – | – | –
CC(CNC(=O)CCc1nnc(CCC2CCCCC2)o1)c1ccccc1 (stereo not drawn) | – | – | – | – | – | 33

Screening data from PubChem.
